The list is not random: actives were taken first. Their share in the collection is about 1.4%.
CASP6 VEID inh: inhibitors of human caspase-6; P55212; 0.53% of 350,000 active; purified caspase-6, Z-VEID-R110 cleavage fluorescence; inhibition, % at 12.5 µM;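 active = mean inhibition across replicates at least about 35%, with every replicate also reaching that limit, limit read from the data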;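 note: 0% = median of neutral control wells and 100% = no fluorescence left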
Target sequence (P55212 24-179 limits assumed): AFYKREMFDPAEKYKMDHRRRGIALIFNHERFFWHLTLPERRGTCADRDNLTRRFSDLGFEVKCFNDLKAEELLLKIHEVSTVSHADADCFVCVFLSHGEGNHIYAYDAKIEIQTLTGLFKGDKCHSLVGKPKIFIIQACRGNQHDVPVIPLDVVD
Target sequence (P55212 194-293 limits assumed): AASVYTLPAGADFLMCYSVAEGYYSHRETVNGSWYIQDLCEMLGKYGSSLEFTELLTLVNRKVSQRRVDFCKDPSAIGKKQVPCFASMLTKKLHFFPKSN
LEDGF integ inh: blocks HIV-1 LEDGF/p75-dependent DNA integration | TR-FRET IN-LEDGF/p75 DNA integration, Eu/Cy5 | inhibition, % at 3.7 µM | 0.64% of 370,000 active | AID 743269;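 active = inhibition above the screen-wide mean plus 3 SD, cut at about 13% in these data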;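 note: signal is the Cy5 over europium emission ratio at 671 and 618 nm; 0% = plate median of compound wells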
UHRF1 binding: blocks human UHRF1 binding to methylated DNA | UHRF1 binding to methylated oligo, TR-FRET | inhibition, % at 4.4 µM | 0.75% of 370,000 active | AID 687016;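 note: UHRF1 SRA domain binding a hemimethylated CpG hairpin DNA probe; 0% = median of test compound wells and 100% = reference inhibitor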
MBD2 inh: blocks human MBD2 binding to methylated DNA. Q9UBB5. TR-FRET, MBD2 binding to methylated oligonucleotide. inhibition, % at 4.4 µM. 0.31% of 370,000 active; in the data active = inhibition above about 13%
UHRF1 DNA bind: inhibits human UHRF1 binding to methylated oligonucleotide, MBD2 counter-screen; shares compounds with MBD2 inh; TR-FRET; inhibition, % at 4.4 µM; 25% of 1,000 active;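 note: UHRF1 SRA domain binding a labeled hemimethylated CpG hairpin DNA; 0% = vehicle only and 100% = reference inhibitor with vehicle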
MBD2 confirm: confirmation of human MBD2-DBD methylated oligonucleotide binding inhibitors. AID 720531. TR-FRET MBD2-DBD binding to methylated oligonucleotide. inhibition, % at 4.4 µM. shares compounds with MBD2 inh. 26% of 1,000 active; in the data active = inhibition above about 14%
Active calls of the source: *; / = not tested or not shown. Cut-off read from the data, not from the text of the source, unless noted: active = inhibition above about 21%; inactive = the rest.

SMILES	CASP6 VEID inh	LEDGF integ inh	UHRF1 binding	MBD2 inh	UHRF1 DNA bind	MBD2 confirm
Cn1cc(/C=C2/SC(=O)N(CC(=O)Nc3ccc4c(c3)OCO4)C2=O)c2ccccc21	/	0	-3	-3	/	/
Cc1cc(C)c(C#N)c(SCC(=O)Nc2ccc(S(=O)(=O)Nc3ncccn3)cc2)n1	0	0	1	18*	12	3
CN(C)CC(=O)N1[C@@H]2Cn3c(ccc(C4=CCCC4)c3=O)[C@H]1[C@@H](C(=O)NCC1CCCCC1)[C@@H]2CO	35	/	/	/	/	/
CC(C)CC#Cc1ccc2c(c1)O[C@@H](CN(C)C(=O)Nc1ccccc1)[C@H](C)CN([C@H](C)CO)S2(=O)=O	1	/	/	/	/	/
COc1ccc(-c2nc3c4ccccc4ccn3c2Cc2cccc(F)c2)cc1OC	-2	3	15	15*	6	5
Cc1cccc(CN2CCSCCS2(=O)=O)c1	-3	-3	-2	-3	/	/
O=C(CCSc1nc(-c2ccco2)cc(C(F)(F)F)n1)NCc1ccccn1	/	1	1	24*	9	1
O=C(c1cccc(S(=O)(=O)N2CCOCC2)c1)N1CCCC1	/	-4	-1	-1	/	/
Cc1ccc2nc(Cl)c3cc(C(=O)NCCCN4CCCC4)sc3c2c1	-68	-3	-4	15*	8	16*
O=C(CN1CCOCC1)NCCC12CC3CC(CC(C3)C1)C2	/	-2	4	14*	2	4
CC(=O)Nc1nc(-c2ccccc2)ns1	/	0	2	13*	-1	6
C[C@H]1CN([C@@H](C)CO)C(=O)c2cc(C#CCC3CCCC3)cnc2O[C@@H]1CN(C)C(=O)CN(C)C	-8	/	/	/	/	/
Cc1cnc(NC(=O)c2cc(-c3ccccc3)nn2-c2ccccc2)s1	-2	-3	-1	25*	5	3
COc1cccc(-c2cn(CC[C@H]3CC[C@@H](NC(=O)CN(C)C)[C@H](CO)O3)nn2)c1	-2	/	/	/	/	/
CS(=O)(=O)Nc1cccc(NC(=O)c2ccc(-n3ccnc3)c3ccoc23)c1	3	9	18	14*	13	13
COc1ccc(S(=O)(=O)N(C)C[C@H]2OCCCC[C@@H](C)Oc3ccc(NC(=O)Nc4c(C)noc4C)cc3C(=O)N([C@H](C)CO)C[C@@H]2C)cc1	1	/	/	/	/	/
O=C(CSc1nc2ccsc2c(=O)n1CC1CCC(C(=O)O)CC1)c1ccc(Cl)cc1 (configuration not stated)	43*	-1	14	19*	16	10
O=C(Cn1cc(COc2ccccc2C(F)(F)F)nn1)c1ccc(O)cc1	4	8	22*	15*	11	9
CCC1CCCCN1C(=O)COC(=O)c1cccs1 (configuration not stated)	-2	-1	14	17*	1	7
CCOc1ccccc1NC=C1C(=O)OC(C)(C)OC1=O	/	-4	3	13*	6	3
Cc1noc(C)c1NC(=O)Nc1ccc2c(c1)C(=O)N([C@@H](C)CO)C[C@H](C)[C@H](CN(C)Cc1ccncc1)OCCCC[C@H](C)O2	-1	/	/	/	/	/
Cc1cc(C)c(C(=O)N2CCCC(Nc3ccc(F)cc3)C2)o1 (configuration not stated)	2	-1	1	3	/	/
COc1cccc(-c2ccc3c(c2)[C@@H]2[C@@H](CCN2C(=O)C2CCOCC2)[C@@H](CO)N3)c1	-1	/	/	/	/	/
COC(=O)C1CN(C2CCCC2)CCS(=O)(=O)N1Cc1cn(Cc2ccc(OC)cc2)nn1 (configuration not stated)	/	5	-4	16*	4	2
CC(OC(=O)c1ccccc1C(=O)N(C)c1ccccc1)C(=O)Nc1ccc(C(N)=O)cc1 (configuration not stated)	-1	1	2	4	/	/
SMILES	CASP6 VEID inh	LEDGF integ inh	UHRF1 binding	MBD2 inh	UHRF1 DNA bind	MBD2 confirm
COc1cccc2nc3c(C(=O)NCCN(C)C)cccc3cc12	-74	3	-12	19*	-5	30*
COc1ccc(/C=N\NC(=S)SCN2C(=O)C3CCC(C)(C2=O)C3(C)C)cc1 (configuration not stated)	/	4	-11	48*	-11	-1
O=C(Cn1nc(-c2ccccc2Cl)ccc1=O)Nc1ccccc1-c1ccccc1	1	2	-1	43*	8	2
C/C(=N\NC(=O)c1nc2ccccn2c1C)c1cccc([N+](=O)[O-])c1	2	0	0	58*	4	3
Cc1nnc(SCC(=O)Nc2ccc(N(C)C)cc2)n(N)c1=O	-3	-6	-3	13*	2	3
COc1ccc(C(=O)NCCN(C)C)c2nc3ccccc3cc12	-24	0	-2	36*	16	70*
CN(C)C(=O)c1cccc(-c2ccc(C3[C@H]4CNC[C@@H]3N4Cc3ccccn3)cc2)c1 (some centres not stated)	-6	/	/	/	/	/
CSc1nsc(SCC(=O)Nc2ccc(C(N)=O)cc2)n1	-2	-3	0	23*	6	2
Cc1ccc(C(=O)NC2CCS(=O)(=O)C2)cc1S(=O)(=O)N1CCCC1 (configuration not stated)	0	-5	1	17*	6	1
CC(C)NC(=O)Cn1c(SCC(=O)c2ccc(F)cc2)nc2ccccc21	/	9	22*	14*	6	3
Cc1ccc(C(=O)NCc2ccc3c(c2)OCO3)c(Cl)c1	0	-4	22*	15*	6	5
CC(=O)Nc1cc(-c2cccc(C(=O)N(C)C)c2)cn2c(-c3ccc(C(C)=O)cc3)cnc12	8	-2	-3	14*	8	5
O=c1nc2c(O)cccn2c2c1c(=O)[nH]c1ccccc12	19	13	43*	23*	25*	26*
C[C@H]1CN([C@@H](C)CO)C(=O)c2cc(NC(=O)Nc3ccccc3)ccc2O[C@@H]1CN(C)Cc1ccc(Oc2ccccc2)cc1	0	/	/	/	/	/
Cc1ccc(NCCN(C)C)c2c(=O)c3cc(O)ccc3sc12	-79	1	-5	13*	10	27*
CCCC(=O)Oc1ccc(N(C(=O)CCC)S(=O)(=O)c2cccc([N+](=O)[O-])c2)cc1	/	8	28*	17*	6	3
O=C(c1cc(-c2ccccc2)nc2ccccc12)N1CCCC1	6	1	4	-5	/	/
CN1C(C(=O)NCc2cccc(C(F)(F)F)c2)CC2Cn3c(nc4cc5ccccc5cc43)C21 (configuration not stated)	-1	-1	-1	-3	/	/
Cc1ccc(S(=O)(=O)Nc2ccc3c(c2)C(=O)N([C@@H](C)CO)C[C@H](C)[C@@H](CN(C)C)OCCCC[C@H](C)O3)cc1	1	/	/	/	/	/
C[C@H](O)C#Cc1ccc2c(c1)O[C@@H](CN(C)Cc1ccncc1)[C@H](C)CN([C@@H](C)CO)S2(=O)=O	7	/	/	/	/	/
COCCCNC(=O)CCc1c(C)c2cc3c(C)coc3cc2oc1=O	-1	1	-1	13*	1	5
COc1ccc(NS(=O)(=O)c2ccc(SC)cc2)c(OC)c1	/	2	23*	17*	5	3

Screening results (PubChem BioAssay)
